From PubChem BioAssay (NCI)
“And” between values parts separate entries of the source, which are not always exact repeats. Identical values can stand only once. About 83,000 compounds went through this panel and 20% of them were active in at least one assay; those are over-represented in the sample as a whole.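 Treatment: one concentration, 48 hours, 96-well format. Scoring: percent growth, with anything below 10 considered active.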 The source made the active and inactive calls.

Test system: MDA-MB-468 breast
Test: NCI-60 one-dose screen, 48 h (100 = growth as untreated, 0 = no growth, -100 = all killed)
Details: 10 µM unless noted

Structure (SMILES)	growth
Nc1nc(N)c2cc(S(=O)(=O)c3ccccc3)ccc2n1	49.9% (inactive) and 57.7% (inactive)
COc1ccc(-c2nc(Nc3ccc(F)cc3)nc(Nc3ccc4c(c3)nc(C)n4Cc3ccccc3)n2)cc1	28.4% (inactive)
Cc1cc(Nc2nc(C(=O)Nc3ccccc3)nc3ccccc23)n[nH]1	68.9% (inactive)
O=c1c2sc3ncc(Cl)cc3c2nnn1-c1cccc(Cl)c1	97.3% (inactive)
NC(=O)c1c(NC(=O)c2ccc(C(F)(F)F)cc2Cl)sc2c1CCC(=O)C2	-33.8% (active)
O=C1Nc2cc(-c3ccc(O)cc3)ccc2/C1=C/c1ccc[nH]1	-29.2% (active)
O=C(O)c1ccc(-n2c(=O)c3ccccc3c3ccccc3c2=O)cc1	105% (inactive)
C(=C\c1n(Cc2ccc3ccccc3c2)c(-c2ccccc2)c(-c2ccccc2)[n+]1Cc1ccc2ccccc2c1)/c1ccccc1	-70.8% (active)
CCCCN1C(=O)/C(=c2\sc3n(c2=O)C2C(NN=3)N(CC)C(=O)N2CC)c2cccc(C)c21 (stereo not drawn)	12.4% (inactive)
C=C1C(=O)O[C@H]2[C@H]1CC/C(COC(=O)CCCCCCCC(=O)OC/C1=C/CC[C@@]3(C)O[C@H]3[C@H]3OC(=O)C(=C)[C@@H]3CC1)=C\CC[C@@]1(C)O[C@@H]21	-21.6% (active)
O=C(Nc1ncc(Cc2ccccc2)s1)c1ccc2c(c1)OCCO2	28.2% (inactive)
COc1ccc2c(c1)-c1c(c3cc(OC)ccc3n(CCN(C)C)c1=O)C2=O	46% (inactive)
Cn1nc(C(F)(F)F)cc1-c1c[nH]c(OCc2ccc(Cl)cc2)c(-c2ccc(Cl)c(C(F)(F)F)c2)c1=O	-17.1% (active)
